# This is part of a sample that, as a whole, favours compounds with a hit. Of some 79,000 tested, about 15% had one in any assay. A number with no mark means an inactive call. The source made the active and inactive calls. Cut-off read from the data, not from the text of the source: active = growth inhibition above about 70%; inactive = the rest.
# Tests used:
# [1] = NCI Yeast Anticancer Drug Screen. Data for the rad50 strain (AID 155);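 note: 0% = growth of vehicle-only cultures of the same strain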; settings: S. cerevisiae rad50 strain growth inhibition, hits give high values
# Outline: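 Genetically altered yeast (DNA repair pathway); compound treatment; growth inhibition vs vehicle ctrl.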
# [2] = NCI Yeast Anticancer Drug Screen. Data for the mec2-1 strain (AID 157); settings: S. cerevisiae mec2-1 strain, hits give high values
# Outline: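 Readout is yeast growth inhibition, normalised to vehicle-treated controls, in the mec2-1 strain exposed to compound.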
# [3] = NCI Yeast Anticancer Drug Screen. Data for the sgs1 mgt1 strain (AID 161);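 note: 0% = growth of cultures given vehicle only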; settings: S. cerevisiae sgs1 mgt1 strain, hits give high values
# Outline: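 Yeast cells carrying a defined DNA-repair defect were exposed to test compounds. Growth inhibition was measured relative to vehicle-treated controls.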
# [4] = NCI Yeast Anticancer Drug Screen. Data for the cln2 rad14 strain (AID 165);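 note: 0% = growth equal to vehicle treated cultures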; settings: S. cerevisiae cln2 rad14 strain, hits give high values
# Outline: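 Relative to vehicle controls, growth inhibition of compound-treated cln2 rad14 yeast was recorded.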
# [5] = NCI Yeast Anticancer Drug Screen. Data for the bub3 strain (AID 167); settings: S. cerevisiae bub3 mutant strain, hits give high values
# Outline: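 Yeast carrying a defined mutation is treated with each compound, and growth is compared with that of vehicle-exposed cells to give inhibition.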
# [6] = NCI Yeast Anticancer Drug Screen. Data for the mlh1 rad18 strain (AID 175); settings: S. cerevisiae mlh1 rad18 strain growth inhibition, hits give high values
# Outline: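 Test agents were incubated with a yeast strain of defined genotype (DNA damage repair defect). Inhibition of growth was derived by comparison with vehicle-exposed cultures.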
# [7] = at 5.0 µM (retest, dose inferred, filed as 0.5)
# [8] = at 50.0 µM (retest, dose inferred, filed as 5.0)
Compound,"growth inhibition [1, 7]","growth inhibition [1, 8]",growth inhibition ([1]; at 50.0 µM),"growth inhibition [2, 7]","growth inhibition [2, 8]",growth inhibition ([2]; at 50.0 µM),"growth inhibition [3, 7]","growth inhibition [3, 8]",growth inhibition ([3]; at 50.0 µM),"growth inhibition [4, 7]","growth inhibition [4, 8]",growth inhibition ([4]; at 50.0 µM),"growth inhibition [5, 7]","growth inhibition [5, 8]",growth inhibition ([5]; at 50.0 µM),"growth inhibition [6, 7]","growth inhibition [6, 8]",growth inhibition ([6]; at 50.0 µM)
Cc1ccc(NCCN(C)C)c2c(=O)c3c(O)cccc3sc12,95% (active),99% (active),67.3%,13%,100% (active),54.3%,30%,98% (active),60.7%,11%,99% (active),58.7%,9%,99% (active),49.5%,29%,99% (active),55.8%
Cn1c2c(c3ccccc31)CCN(CCCN1CCN(c3ccccc3)CC1)C2=O,49%,49%,90.1% (active),43%,43%,89.2% (active),58%,58%,90.4% (active),38%,38%,91.5% (active),51%,51%,91.3% (active),41%,41%,84.7% (active)
O=C(CNC(=O)Nc1ccc(NC(=O)NCC(=O)Nc2ccc(C3=NCCN3)cc2)cc1)Nc1ccc(C2=NCCN2)cc1,3%,-2%,98.2% (active),-16%,-3%,88.4% (active),2%,-3%,98.8% (active),5%,5%,30.7%,0%,-5%,96.4% (active),4%,20%,95.2% (active)
CCCCCCC1CC(=O)C1(Cl)Cl (centres undefined),-9%,100% (active),89.1% (active),-16%,100% (active),93.3% (active),-17%,100% (active),90.1% (active),-4%,100% (active),92.5% (active),-32%,100% (active),92% (active),12%,100% (active),86.2% (active)
COc1ccc(C(c2ccc(N(C)C)cc2)c2ccc(N(C)C)cc2)cc1,97% (active),85% (active),93.5% (active),98% (active),88% (active),93% (active),99% (active),89% (active),94% (active),98% (active),85% (active),41.6%,99% (active),90% (active),94.5% (active),99% (active),87% (active),73.2% (active)
CC(=O)Nc1ccc(-c2csc(Nc3ccnc4cc(Cl)ccc34)n2)cc1,12%,40%,69.8%,-4%,46%,51.4%,9%,69%,72.8% (active),0%,4%,41%,-2%,40%,33.3%,3%,27%,82.9% (active)
NC(=S)NNCCC(=O)Nc1ccccc1C(F)(F)F,2%,3%,-9.75%,-2%,2%,12.2%,3%,4%,-1.9%,-3%,7%,6.15%,0%,1%,65.8%,-2%,7%,2.75%
CCOC(=O)CC[P+](Cc1ccccc1)(c1ccccc1)c1ccccc1,-32%,14%,64.9%,0%,0%,-1.5%,2%,3%,12.7%,4%,-2%,-15.4%,1%,4%,18.4%,7%,21%,11%
